Experimental data as given in PubChem BioAssay AID652017 (The Scripps Research Institute Molecular Screening Center, 2013).
Out of some 370,000 compounds screened, about 3,800 (1%) were called active. Rule as the data show it: active = activation above about 7.8%; inactive = the rest. The sample as a whole holds a higher share of actives than the screen did.

Experiment: SMARCA2 (BRM) function activators, primary screen, cell-based, luminescence, high throughput (AID 652017);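 also: 0% = vehicle wells and 100% = reference activator wells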
Conditions: MG213 cells, MMTV-luciferase reporter, dexamethasone, overnight; at 9.1 µM; active compounds read high

activation, active:
CCC(=O)NC(=Nc1nc2ccccc2s1)NC(=O)CC 7.9%
Cc1ccsc1-c1nc(CSCC(=O)NCCN2CCCC2)c(C)o1 8.31%
Cc1ccc(-c2nc3ccc(Cl)cn3c2Cc2ccccc2)cc1 10.1%
Cn1cc(/C=C/C(=O)N2CCCC(C(=O)c3ccc(C(F)(F)F)cc3)C2)cn1 (stereo unspecified) 9.62%
Cc1nc(-c2nnc(SCC(=O)Nc3cc(C(F)(F)F)cc(C(F)(F)F)c3)n2C)cs1 8.28%
COc1ccc(/C=N/NC(=O)c2cc(-c3cccc(C)c3)nc3ccccc23)cc1O 8.84%
CC1(C)CC(=O)C=C(NCCCNC2CCCCC2)C1 10.6%

activation, inactive:
COc1ccc(-n2c(SCC(=O)Nc3ccccc3-c3ccccc3)nnc2-c2cccnc2)cc1 -4.88%
COC(=O)c1cccc(Cn2ccc3ccc(-c4ccc5ccn(C(=O)C6CCCCC6)c5c4)cc32)c1 -0.58%
COc1ccc(CSc2nnc(SCC(=O)Nc3ccccc3C(F)(F)F)s2)cc1 -1.77%
Cc1ncn2cc(-c3ccc(Cl)cc3Cl)[nH]c(=O)c12 5.25%
CCCCn1nnnc1C(c1ccccc1)N1CCN(c2ccccc2OC)CC1 (stereo unspecified) -1.13%
Cc1ccc(C(=O)N(Cc2ccccn2)CC2CCCO2)cc1 (stereo unspecified) -2.73%
O=C(NCCCn1ccnc1)c1cc2c(s1)CCCC2 -1.02%
COC(=O)Cc1ccc(NC(=S)NCc2ccco2)cc1 -1.02%
CCc1nn(-c2cc(Oc3cccc4ccccc34)nc(-c3ccccc3)n2)c(N)c1C#N 0.3%
O=C(CSc1nc2ccccc2nc1N1CCCCC1)N1CCN(S(=O)(=O)c2cccc([N+](=O)[O-])c2)CC1 5.57%
CCOc1ccc(-n2c(SCC(=O)Nc3cc(C)c(NC(=O)c4ccccc4)cc3OC)nnc2-c2cccc(Cl)c2)cc1 -5.83%
COc1ccc(CCNC(=O)CCNS(=O)(=O)c2cc(Br)cnc2N)cc1OC -1.13%
CCCCNc1ccc(C(=O)Nc2cccc(C)n2)cc1[N+](=O)[O-] -1.63%
CC[C@H](NC(=O)[C@H](Cc1ccccc1)NC(=O)[C@H]1O[C@@H](n2cnc3c(=O)[nH]c(N)nc32)[C@H](O)[C@@H]1O)c1ccccc1 -4.41%
COc1cccc(C(=O)Oc2cc(C)[nH]c(=O)c2[N+](=O)[O-])c1 0.69%
O=Cc1ccc(OCc2cn3ccccc3n2)cc1 -6.54%
CCOc1ncccc1C(=O)OCC(=O)N1c2ccccc2CC1C (stereo unspecified) -1.56%
COc1ccc(C)cc1N(C)C(=O)c1coc(=O)c2ccccc12 -4.4%
CSc1ccc(/C=C/C(=O)NC23CC4CC(CC(C4)C2)C3)cc1 1.32%
COCc1nc2ccccc2n1Cc1ccccc1Br -3.44%
O=C(CNC(=O)c1cc2c(s1)CCC2)Nc1ccccc1Br 3.62%
CN1C(=O)c2cc(NS(C)(=O)=O)ccc2OC[C@@H]2O[C@@H](CC(=O)NCc3ccc(-c4ccccc4)cc3)CC[C@H]21 0.34%
C[C@H]1CCC/C=C/C(=O)c2c(O)cc(O)cc2CC(=O)O1 6.88%
COc1ccc(CSc2nnc(-c3cccc(C)c3)n2C)cc1 -2.04%
C=CCN1C(C(=O)OC)CN(Cc2cn(Cc3ccccc3)nn2)CCS1(=O)=O (stereo unspecified) 1.74%
CC1CCN(CC(=O)c2c[nH]c3ccccc23)CC1 4.35%
Cc1ccc(NS(=O)(=O)c2ccc(C(C)C)cc2)cc1S(=O)(=O)N1CCOCC1 -0.94%
CC(CCN1CCC(C(O)(c2ccccc2)c2ccccc2)CC1)Oc1ccc(Cl)cc1 (stereo unspecified) -5.29%
COC(=O)[C@H](C(C)C)N(CCc1cn(Cc2ccccc2)nn1)S(=O)(=O)c1ccc(F)cc1Br -6.28%
COc1ccccc1Cc1c(-c2ccc(Cl)cc2)nc2ccc(Cl)cn12 4.42%
COCCn1c(C)cc(C(=O)CSc2nc3ccccc3c(=O)n2C(C)COC)c1C (stereo unspecified) -2.97%
O=C(CSc1cccc[n+]1[O-])c1ccc(-c2ccccc2)cc1 1.84%
Cn1c(SCC(=O)c2cccs2)nnc1-c1ccco1 2.45%
COc1ccc(/C=C2\CC3(OC(C)=O)CCCN2C3)cc1 (stereo unspecified) -1.45%
Cc1ccc(S(=O)(=O)NC2CCCCCC2)cc1C(N)=O -2.18%
COc1ccc(-n2c(SCC(=O)Nc3ccc4cn[nH]c4c3)nnc2-c2cccnc2)cc1 6.71%
Cc1cc(=O)[nH]c(SCC(=O)Nc2ccc(F)cc2F)n1 -4.89%
Cc1ccnc(-n2sc3ccccc3c2=O)n1 1.96%
CC1(C)CC(=O)C=C(NCCCN2CCCC2=O)C1 0.48%
